# From the supplement of paper PMC6555819
# System: VDR:RXRa (NR concentration 270 nM, RXRa partner concentration 90 nM)
# Assay: PBM binding z-score (relative to random genomic background probes); higher = stronger binding; sequences stand for … in GC…GCGATTGACAGCGTAGAATGAAGG
# Protocol: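 Protein-binding microarray (Agilent 4x180K custom design, double-stranded 60-nt probes: 5' GC cap, 34-nt variable region, 24-nt constant primer region; full probe sequence given). Purified or IVT nuclear receptor:RXRα heterodimers (3:1 NR:RXRα, mostly 270:90 nM) or homodimers were incubated for 1 h in PBS with 2% milk and no ligand, then detected with Alexa488 antibodies. Fluorescence from o1-orientation probes (~5 replicates averaged) was converted to z-scores against 500 random hg19 background probes. Variable regions are seed direct-repeat (DR0–DR5) sites, all their single-nucleotide variants and half-site ablations.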
row,Sequence,PBM binding z-score
1,AGTCAAAGTTTACTAGGTAACGTAAGATTCAGCT,0.363
2,TCGAGTAGGTAACCAATGGGGCATTCAGCTTTCT,-0.172
3,TAGCCTAGGTGATTCAGGGGCCAGTATAGAAAGC,-0.381
4,CTAACTAGGTCAAGAGGTCAAAGTCCGCTTCCCG,6
5,ATCGAAAGGTCGTGAGGTGAGAATACAGAAAGGC,3.48
6,GTTATTAGTTGAAAGGGCAACCGAATGATTCTCG,1.24
7,CCTACTGGGCCATTCGGAGGTCATTGATCATATG,3.03
8,GATACAGGGTCAGCTAGAGGCCTGAGTATGGAAA,2.2
9,CCCACTGGGGCAGAAAGGTTACCATACCATCCGG,0.905
10,CCTCTTAGTTGACCATAAGGGCAACCGAAGCTCG,0.969
11,CTCGAAAGGTCGGTTGAGATGAGTATACGGATAA,0.961
12,TCTGCTAGGGCAACGATGGTCAGCTAATCTGCTA,-0.552
13,CGTCAAAGTTCAAGGGAACGTAACAGAAAGCAGC,3.12
14,CGTCCAAGGTCAAGGTCAGTAAAAGAGACTCGAA,4.65
15,CCTACTGGGCCTTTCAGAGGTCATTGATCATATG,3.36
16,ATCTCTAGGTACGACTCAGTTCAGTGAAGAACGC,1.28
17,ATATGAAGGTTAGCTGGGGTCATTCAGACTAGGC,6.61
18,ATCTCTAGGTAAGACGCAGTTCAGTGAAGAACGC,0.101
19,CCTAGTTGCTCAGGAGGTCACACACCGGATATGA,3.76
20,CAAACTAGGTCTCAGAGGTCAAAGTCCGTGCGTA,5.82

row,Sequence,PBM binding z-score
1,CGAACTAGGTCAGAACACGACAGTGAAGGATGAT,0.217
2,GCTCGGAGGACAAGGTCAGAGCGTTGTCCGTAGA,1.67
3,TCTTGTGGATCAACAGGAGGTTAAGAAAGATCGA,0.329
4,AGTCAAAGTTCACTACGTAACGTAAGATTCAGCT,3.72
5,ACAGACAGGTGAGAGAAGGTAACTCAGCTGGACG,-0.382
6,CCAGTCAGGTGAGAAGGTAACTCAGCCTCGATTA,-0.296
7,TGAATGAGTTTAAAGATCAGGGAACGTGGCGTCG,1.09
8,GGAACGAGGGCATTCGAGTTGATATCATGGCGAT,3.92
9,ATCTCTAGATAAAGTTCAGTGAAAGATCGATAGA,1.03
10,TAGCCTAGGTCATTGGGCCAGTTTAGTACGCATC,2.37
11,TCTTGTAGATCAAGCAGGTTCAGAAAGCCTGAGT,1.93
12,CATACAGGGTCAGCTAGGCCAGAGGAGGGACGGC,3.53
13,GTACCAAGGTGAGTAGGTCGTTGATGAGTAGGCG,0.177
14,TCTATTAGTTGAAGGGCAACTGACGAGTCCGTTT,0.937
15,CGAACGAGGGCATGAGTTGATATCAAATGCCGAT,1.44
16,CGTCCAAGGTCATAGGAGGTCTGTGAAGACAGAT,4.72
17,CCTTACGGGTCACTCCAGGTTATAGCTTCGGAGT,3.95
18,GCTGCTAGGTCAACTGATGGTCTGCTAAAGCTCG,1.29
19,CGTCCTAGGTCAAGGTCAGTGAAAGAGACTCGAA,3.2
20,GCATATAGCTAATACAAGGTGAAAGTCCGATTGT,0.231
